Measured values from PubChem BioAssay.
Unmarked numbers belong to inactive results. The source made the active and inactive calls. Rule as the data show it: active = fold change permeability below about 0.7 or above about 1.3; inactive = in between.

experiment: modulators of brain endothelial barrier permeability, primary screen, cell-based, FITC-avidin fluorescence, HTS (AID 1963498); conditions: actives lie on both sides; also: test concentration not given here

| SMILES | fold change permeability |
| --- | --- |
| COc1cc2c(cc1-c1c(C)noc1C)ncc1[nH]c(=O)n([C@H](C)c3ccccn3)c12 | 1.1 |
| CCNCc1nc2c(N)nc3ccccc3c2n1CC(C)(C)O | 1.1 |
| CCCNC(C)C(=O)Nc1ccccc1C (centres undefined) | 1 |
| CN(C)c1ccc(/C=C2\C(=O)Nc3ccccc32)cc1 | 1.6 (active) |
| CC(=O)[C@H]1CCC2C3CC=C4C[C@@H](OS(=O)(=O)O)CC[C@]4(C)C3CC[C@@]21C (some centres undefined) | 1 |
| O=[N+]([O-])c1ccc(-c2nc(-c3ccc(F)cc3)c(-c3ccncc3)[nH]2)cc1 | 1.4 (active) |
| c1cnc2c(c1)ccc1cccnc12 | 1.2 |
| COc1cc(/C=C(\C#N)C(=O)Nc2nnc(C(F)(F)F)s2)ccc1OCc1ccc(C(F)(F)F)cc1C(F)(F)F | 1.5 (active) |
| CN=c1nc(-c2ccccc2)n(-c2ccccc2)s1 | 2.1 (active) |
| Cc1cc(N2C[C@@H](C)N[C@@H](C)C2)ncc1-c1ccc(-c2nc3c(ccn3C)c(=O)[nH]2)cc1 | 1.3 (active) |
| CC(C)c1nc(N(C)S(C)(=O)=O)nc(-c2ccc(F)cc2)c1/C=C/[C@@H](O)C[C@@H](O)CC(=O)O | 0.9 |
| CC1=C(C(=O)O)N2C(=O)[C@@H](NC(=O)[C@H](N)C3=CCC=CC3)[C@H]2SC1 | 0.9 |
| N[C@H](CO)C(=O)O | 0.8 |
| Clc1ccc(N2CCN(Cc3c[nH]c4ncccc34)CC2)cc1 | 1.4 (active) |
| CC[C@]1(O)C[C@H]2CN(CCc3c([nH]c4ccccc34)[C@@](C(=O)OC)(c3cc4c(cc3OC)N(C=O)[C@H]3[C@@](O)(C(=O)OC)[C@H](OC(C)=O)[C@]5(CC)C=CCN6CC[C@]43[C@@H]65)C2)C1 | 2.1 (active) |
| CCCCCN(CCCOC)C(=O)C(CCC(=O)O)NC(=O)c1ccc(Cl)c(Cl)c1 (centres undefined) | 1 |
| CN1CCN(C(c2ccccc2)c2ccc(Cl)cc2)CC1 (centres undefined) | 1.7 (active) |
| CC(C)Cc1ccc([C@H](C)C(=O)O)cc1 | 2.3 (active) |
| CCOC(=O)C1=C(C)NC(C)=C(C(=O)OC)C1c1cccc([N+](=O)[O-])c1 (centres undefined) | 0.8 |
| NC(=Nc1ccc(OCCCCCOc2ccc(N=C(N)c3ccccc3)cc2)cc1)c1ccccc1 | 1 |

| SMILES | fold change permeability |
| --- | --- |
| CCN(Cc1ccncc1)C(=O)C(CO)c1ccccc1 (centres undefined) | 1.6 (active) |
| NCCCCN=C(N)N | 1.3 (active) |
| C=CC(N)CCC(=O)O (centres undefined) | 1.5 (active) |
| CCN(CC)CCOC(=O)C1(C2CCCCC2)CCCCC1 | 1.6 (active) |
| Cc1cc(Nc2cc(N3CCN(C)CC3)nc(Sc3ccc(NC(=O)C4CC4)cc3)n2)n[nH]1 | 1.6 (active) |
| O=C(O)Cc1c[nH]c2ccc(O)cc12 | 1.1 |
| COc1ccc2[nH]cc(CCNC(C)=O)c2c1 | 0.8 |
| CCCn1c(=O)c2c(ncn2C)n(CCC)c1=O | 1 |
| CCN(CC)CCCCCCCCOC(=O)c1cc(OC)c(OC)c(OC)c1 | 1.1 |
| c1ccc(-c2ccccn2)nc1 | 1 |
| O=C(O)CCc1ccc(-c2ccc(Br)cc2)n1-c1ccccc1C(F)(F)F | 1.2 |
| CC(O)C(O)[C@H]1CNc2nc(N)[nH]c(=O)c2N1 (some centres undefined) | 1.4 (active) |
| Fc1ccc(-c2ccc(Nc3nc(Cl)nc(Cl)n3)cc2)cc1 | 0.9 |
| CN(C)CCC(c1ccccc1)c1ccccn1 (centres undefined) | 1 |
| CCN(CC)CCNC(=O)c1cc(S(C)(=O)=O)ccc1OC | 0.9 |
| CCCC[C@@]1(C2CCCC2)Cc2cc(OCC(=O)O)c(Cl)c(Cl)c2C1=O | 1.6 (active) |
| COC(=O)C(C)(N)Cc1ccc(O)cc1 (centres undefined) | 0.8 |
| CCN(C)C(=O)C1(CCOc2ccccc2)CCN(Cc2ccc(O)c(Cl)c2)CC1 | 1 |
| Cc1c(OCC(F)(F)F)ccnc1CS(=O)c1nc2ccccc2[nH]1 (centres undefined) | 1.6 (active) |
